PubChem BioAssay
Several values for one entry are separate records, joined by “and”; a condition that tells them apart may be missing. Equal entries are not always repeated. For some assays here: Measured potencies and affinities stand elsewhere. Activity calls are given as the source filed them. Rule as the data show it, unless noted: active = parasite load remaining mostly below about 12% (no sharp cut-off); inactive = mostly above about 10%.

Experiments:
[1] = blockers of polyQ-driven CASP3 activation – cell-based (AID 1583); settings: polyglutamine-induced caspase-3 activation, cell assay; stronger effect = higher value;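 tested at 10 µM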
[2] = yeast 75Q aggregation reduction – 75Q-TubU reporter (AID 1593); settings: Yeast 75Q polyglutamine aggregation reporter
[3] = restoration of touch response, mutant HTT neurons – whole organism, C. elegans mechanosensory neurons, N-terminal huntingtin (AID 1599); settings: C. elegans polyQ-huntingtin mechanosensory neurons, stronger effect = higher value
[4] = blockers of cytochrome c efflux from mitochondria – biochemical, purified mitochondria (AID 1603); settings: stronger effect = lower value;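 also: mouse liver mitochondria challenged with calcium chloride; signal normalized to the plate average as 100%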
[5] = polyglutamine aggregate formation blockers (AID 1604); settings: polyglutamine-induced protein aggregation inhibition assay; stronger effect = higher value; tested at 2.5 µM
[6] = glutamate transport activators, MN-1 cells, MN-1 cell line (AID 1612); settings: MN-1 motor neuron cells, stronger effect = higher value;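 also: tested at 1 µM final; 0% = mean of DMSO vehicle wells on each plate; positive means more glutamate uptake than control and negative means less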
[7] = 75Q-TubH aggregate inhibition, S. cerevisiae, yeast (AID 1616); settings: S. cerevisiae 75Q-TubH polyglutamine aggregation suppression; stronger effect = higher value
[8] = P. berghei load reduction in hepatocytes – cell-based, HepG2, luciferase luminescence, HepG2 viability, primary screen (AID 624349);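 also: 100% = mean of DMSO negative control wells on the same plate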; settings: P. berghei liver stage in HepG2, luciferase luminescence, concentration not given here; parasite load remaining: stronger effect = lower value; viability: measured here: HepG2 viability without parasites
[9] = EMT-state selective cytotoxicity in co-culture – imaging, PC-3E GFP, TEM4-18 mCherry, primary screen (AID 1345086;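 active = compounds killing one labelled cell type while sparing the other, by normalised counts and ratio limits, not self-fluorescent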;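 as to all read-outs here: cells exposed to compound for 72 h before imaging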;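 as to red/green cell ratio (normalised): normalised mesenchymal count divided by normalised epithelial count so high means epithelial killing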); settings: PC-3E GFP / TEM4-18 mCherry co-culture, imaging cell counts, at 1 µM; for red/green cell ratio (normalised): actives lie on both sides, counts scaled to control wells, 1 = unselective
[10] = viability loss with induced miR-34 in A549 – imaging, A549 dox-inducible miR-34, nuclei and caspase counts, primary screen (AID 1347080;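 active = compounds whose cell count with miR-34 switched on is under 0.7 times the count with it off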); settings: A549 miR-34 inducible, Hoechst nuclei count, 48 h
[11] = GFP-Q80 aggregate reduction, neuronal-like cells, cell-based, NGF-treated PC12, GFPQ80 (AID 1614); settings: PC12 NGF-treated GFP-polyQ80 inclusion reduction;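 also: lower means fewer inclusions and 0 means no inclusions at all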
[12] = measured here: epithelial PC-3E GFP cell survival
[13] = measured here: mesenchymal TEM4-18 mCherry cell survival
[14] = stronger effect = lower value, cell number ratio, induced over uninduced
[15] = measured here: relative caspase fold change +Dox/-Dox
[16] = measured here: total cells with miR-34 induction, stronger effect = lower value
[17] = measured here: total cells without miR-34 induction

Row | Compound | inhibition [1] | score [2] | rescue above control [3] | cytochrome c release ratio [4] | inhibition of aggregation [5] | glutamate uptake change [6] | aggregation suppression score [7] | parasite load remaining [8] | viability [8] | red/green cell ratio (normalised) [9] | normalised cell number [9, 12] | normalised cell number [9, 13] | fold change [10, 14] | fold change [10, 15] | cell count [10, 16] | cell count [10, 17] | inclusion score [11]
1 | CC(=O)[C@H]1CCC2C3CCC4=CC(=O)CC[C@]4(C)C3CC[C@@]21C (stereo partly specified) | 41.6% | 0.59 | 3.59 | 1.24 | 84.5% | -1.48% | 0.333 | 49.3% (inactive) and 27.2% (inactive) | 66.1% and 99.4% | 0.96 (inactive) | 1.15 | 1.11 | 0.856 (inactive) | 1.4 | 9840 | 11500 | 
2 | CC(COc1ccccc1)NC(C)[C@H](O)c1ccc(O)cc1 (stereo partly specified) | -10.5% | 1.07 | -0.43 | 0.93 | 67.5% | 5.98% | 0.981 | 58.3% (inactive) | 72.5% and 101% | 1.11 (inactive) | 1.16 | 1.29 | 0.796 (inactive) | 1.19 | 10800 | 13600 | 2
3 | CN[C@@H]1C(O)[C@@H](O[C@@H]2[C@@H](O)[C@H](O[C@H]3OC(CN)=CC[C@H]3N)[C@@H](N)C[C@H]2N)OC[C@]1(C)O (stereo partly specified) | 11.9% | 1.54 | -2.25 | 1.22 | 66.2% | -12% | 1.05 | 96.3% (inactive) and 41.6% (inactive) | 74.6% and 94.8% | 1.18 (inactive) | 1.02 | 1.2 | 0.967 (inactive) | 4.46 | 11400 | 11800 | 2
4 | CC(C)[N+]1(C)C2CC[C@@H]1CC(OC(=O)C(CO)c1ccccc1)C2 (stereo partly specified) | 3.73% | 1.48 | -2.72 | 0.9 | 73% | -1.05% | 0.901 | 88% (inactive) and 61.6% (inactive) | 79% and 98.1% | 0.61 (inactive) | 1.35 | 0.82 | 0.876 (inactive) | 1.18 | 10700 | 12200 | 2
5 | C#C[C@]1(O)CCC2C3CCC4=C(CCC(=O)C4)C3CC[C@@]21C (stereo partly specified) | -10.6% | 0.8 | -0.46 | 1.11 | 55.6% | -10.2% | 0.537 | 73.4% (inactive) and 48.3% (inactive) | 71.3% and 92% | 1.12 (inactive) | 1.18 | 1.32 | 0.929 (inactive) | 1.51 | 11200 | 12100 | 
6 | C[C@]12CCC(=O)C=C1CCC1C2[C@@H](O)C[C@@]2(C)C1CC[C@]2(O)C(=O)COC(=O)CCC(=O)O (stereo partly specified) | 7.51% | 1.55 | -3.62 | 1.58 | 37.2% | -0.65% | 1.36 | 137% (inactive) and 66.7% (inactive) | 78.6% and 93.3% | 1.43 (inactive) | 0.86 | 1.23 | 0.766 (inactive) | 0.842 | 7240 | 9450 | 2
7 | C[C@]12CCC3c4ccc(O)cc4CCC3C1CC[C@@H]2OC(=O)CCC1CCCC1 (stereo partly specified) | 30.9% | -0.35 | -0.57 | 0.97 | 94.4% | -6.63% | 0.396 | 77.3% (inactive) and 37.9% (inactive) | 74.2% and 90.6% | 1.54 (inactive) | 0.83 | 1.27 | 1 (inactive) | 1.31 | 11300 | 11300 | 
